For 17 compounds, activity change, negative = inhibition, activity, negative = inhibition and Potency results are on record in PubChem BioAssay (NCATS).

Test [1] in a line: AP1 Signaling Pathway (AID 357).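 Note: ME-180 reporter cells stimulated with EGF at its EC50 level; % is set by controls: 0 for no effect and ±100 for the full control effect.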 Particulars: ME-180 AP-1-bla reporter, EGF-induced, beta-lactamase ratio, 5 h; at 17.2 µM (top of the series) unless noted. In a few lines: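 Titration-series screen for positive or negative modulators of EC50 EGF-induced signaling in ME-180 cells carrying an AP-1-driven beta-lactamase reporter. After 5 hours at 37 degrees Celsius, CCF4 460nm/530nm emission ratio gave %Activity; AC50 values derived.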

A short description of test [2]: Stat Signaling Pathway (AID 446).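 Note: ME-180 cervical cancer cells given 40 pM IL-6 alongside compound; SIE-controlled beta-lactamase reporter measured as 460/530 nm FRET emission ratio; % is set by controls: 0 for no effect and ±100 for the full control effect.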 Particulars: ME-180 SIE beta-lactamase reporter, IL-6 stimulated, 5 h; at 17.2 µM (top of the series) unless noted. In a few lines: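 Screening format detects activators and inhibitors alike: ME-180 SIE-bla cells stimulated at 40 pM IL-6 for 5 hrs with compound, then dual-emission beta-lactamase read at 405 nm excitation.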
Test [3] deals with Glucocorticoid receptor (Homo sapiens) (UniProt P04150). Description: GR-GFP Redistribution (AID 450;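 active = compounds whose dose series gives a full or clear partial fitted curve of increased nuclear translocation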; note: potency is the fitted concentration of half-maximal effect).
Sequence of Glucocorticoid receptor (Homo sapiens) (P04150 whole entry, looked up): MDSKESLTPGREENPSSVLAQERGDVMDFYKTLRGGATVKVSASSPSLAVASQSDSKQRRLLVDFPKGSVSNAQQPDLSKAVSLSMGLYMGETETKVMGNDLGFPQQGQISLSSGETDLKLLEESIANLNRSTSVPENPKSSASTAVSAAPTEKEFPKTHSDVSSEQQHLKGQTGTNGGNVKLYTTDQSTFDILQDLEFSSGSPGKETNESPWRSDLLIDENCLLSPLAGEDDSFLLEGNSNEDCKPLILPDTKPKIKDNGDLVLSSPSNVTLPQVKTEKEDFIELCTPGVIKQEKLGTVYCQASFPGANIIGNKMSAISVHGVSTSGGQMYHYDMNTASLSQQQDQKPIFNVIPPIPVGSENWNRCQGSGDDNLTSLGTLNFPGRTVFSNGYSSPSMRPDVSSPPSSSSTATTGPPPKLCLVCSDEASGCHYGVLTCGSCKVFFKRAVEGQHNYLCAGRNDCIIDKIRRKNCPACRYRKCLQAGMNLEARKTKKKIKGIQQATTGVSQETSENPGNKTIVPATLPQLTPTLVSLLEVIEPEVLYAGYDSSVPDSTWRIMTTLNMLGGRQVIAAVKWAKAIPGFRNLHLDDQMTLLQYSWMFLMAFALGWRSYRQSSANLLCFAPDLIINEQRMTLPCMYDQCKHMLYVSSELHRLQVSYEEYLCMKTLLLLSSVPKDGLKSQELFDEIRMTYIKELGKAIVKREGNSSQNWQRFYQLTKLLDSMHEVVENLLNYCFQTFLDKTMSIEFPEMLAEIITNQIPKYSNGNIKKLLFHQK

A number with no mark means an inactive call. Unless noted, calls come from the whole dose curve; as a rule, active = well fitted curve in either direction with a large enough effect (not every such curve was filed as active); inconclusive = small, poorly fitted or top-dose-only effect, or another doubt; inactive = flat fitted curve, though single readings scatter. Results filed as inconclusive are left out.

As for `C=CCOC(=O)C(C#N)c1nc2ccccc2nc1N1CCC(C(=O)OCC)CC1` (stereo not drawn), the activity change, negative = inhibition in test [1] is -17.2%. Besides, the activity, negative = inhibition in test [2] is -10.4%. Also, the Potency in test [3] is greater than 20.6 µM.

In the case of `Cc1ccc(S(=O)(=O)/C(C#N)=C/c2c(N3CCN(C)CC3)nc3c(C)cccn3c2=O)cc1`, the activity change, negative = inhibition in test [1] is 9.07%. Besides, the activity, negative = inhibition in test [2] was -7.22%. Further, the Potency in test [3] is greater than 20.6 µM.

Regarding `Cc1nn(C)cc1/C=N/n1nnnc1N`, the activity change, negative = inhibition in test [1] is 0.525%. The activity, negative = inhibition in test [2] was -1.52%. The Potency in test [3] was greater than 20.6 µM.

For `COc1ccc(Cn2c(N)c(C#N)c3nc4ccccc4nc32)cc1OC`, the activity change, negative = inhibition in test [1] was -3.62%. Further, the activity, negative = inhibition in test [2] is 11.6%. Further, in test [3], the Potency is greater than 20.6 µM.

As for `Nc1nc2n(n1)C(c1cccs1)CC(c1ccc(F)cc1)N2` (stereo not drawn), the activity change, negative = inhibition in test [1] is 5.72%. Moreover, in test [2], the activity, negative = inhibition is 1.08%. The Potency in test [3] is greater than 20.6 µM.

Consider `Clc1ccc(-n2ncc3c(NCc4cccs4)ncnc32)cc1`, for which the activity change, negative = inhibition in test [1] was 13.8%. For the same compound, the activity, negative = inhibition in test [2] is -14.7%. Moreover, the Potency in test [3] was greater than 20.6 µM.

As for `CCN1CCc2c(C#N)c(N3CCOCC3)nc(NCc3ccccc3)c2C1`, the activity change, negative = inhibition in test [1] is 1.6%. In test [2], the activity, negative = inhibition is 1.47%.

As to `Cc1ccc(-n2ncc3c(N4CCC(C(N)=O)CC4)ncnc32)c(C)c1`, the activity change, negative = inhibition in test [1] was 5.42%. Also, in test [2], the activity, negative = inhibition was -2.42%. Besides, in test [3], the Potency was greater than 20.6 µM.

`CCCCCCOc1ccc(C(=O)n2cnc(N)n2)cc1`: the activity change, negative = inhibition in test [1] was -12.8%. For the same compound, the activity, negative = inhibition in test [2] was 27.4%. Also, in test [3], the Potency is greater than 20.6 µM.

For `N#CC1=C(N)N(c2ccccc2)C(c2ccccc2)C1(C#N)C#N` (stereo not drawn), the activity change, negative = inhibition in test [1] was -27.2%. In addition, the activity, negative = inhibition in test [2] is -18.6%. In test [3], the Potency was greater than 20.6 µM.

Consider `CC[C@H]1OC(=O)C[C@@H](O)[C@H](C)[C@@H](O[C@@H]2O[C@H](C)C[C@H](N(C)C)[C@H]2O)[C@@H](CC=O)C[C@@H](C)C(=O)C=C[C@]2(C)O[C@H]2[C@@H]1C`, for which the activity change, negative = inhibition in test [1] was 1.65%. In test [2], the activity, negative = inhibition is 1.05%.

Regarding `COc1ccccc1-c1nnc2n1N=C(c1ccc(O)c(O)c1)CS2`, the activity change, negative = inhibition in test [1] was 10.7%. Further, the activity, negative = inhibition in test [2] is -15.4%.

On to `CCOC(=O)c1nc(N)c(C(=O)OCC)[nH]1`, for which, in test [1], the activity change, negative = inhibition was 8.92%. Further, the activity, negative = inhibition in test [2] was 6.9%. Moreover, the Potency in test [3] was greater than 20.6 µM.

As for `N#Cc1nc(COc2ccc(Br)cc2)oc1N1CCN(Cc2ccccc2)CC1`, the activity change, negative = inhibition in test [1] is -15.5%. Further, the activity, negative = inhibition in test [2] is 8.74%. Further, in test [3], the Potency was greater than 20.6 µM.

For the compound `c1ccc2c(NCC3CCCO3)nc(-c3ccncc3)nc2c1` (stereo not drawn), the activity change, negative = inhibition in test [1] is -9.19%. Besides, the activity, negative = inhibition in test [2] was 4.85%. For the same compound, the Potency in test [3] is greater than 20.6 µM.

As for `Fc1ccc2[nH]c3c(N4CCN(C5CCCCC5)CC4)ncnc3c2c1`, in test [1], the activity change, negative = inhibition is 7.44%. Further, the activity, negative = inhibition in test [2] was 16.1%. The Potency in test [3] was greater than 20.6 µM.

In the case of `CCN(CC)CCNc1nc(-c2ccco2)c2c(c1C#N)CC(C)(C)OC2`, in test [1], the activity change, negative = inhibition is 12.8%. In addition, the activity, negative = inhibition in test [2] was 14.7%. Moreover, in test [3], the Potency is greater than 20.6 µM.
